Test systems include NCI-H23 lung; NCI-H226 lung; NCI-H322M lung; HOP-62 NSCLC; NCI-H460 lung; HOP-92 NSCLC; NCI-H522 lung; A549/ATCC NSCLC; 786-0 renal; COLO 205 colon; DU-145 prostate; K-562 leukemia; MALME-3M melanoma; MDA-MB-231 breast; SF-268 CNS; SF-295 CNS; SF-539 CNS; UACC-257 melanoma; M14 melanoma.
Common to all, as to assay: NCI-60 one-dose screen, 48 h (100 = growth as untreated, 0 = no growth, -100 = all killed)
Holding throughout (settings): 10 µM unless noted

This is part of a sample that, as a whole, favours compounds with a hit. Of some 83,000 tested, about 20% had one in any assay.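 Plates (96-well) were seeded with cells, treated with compound at one concentration, and incubated for 48 hours before percent growth was determined.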 A number with no mark means an inactive call. The source made the active and inactive calls. The calls were made as follows: active = growth percent below 10; inactive = the rest.

Regarding `NC(=O)C1(N2CCCCC2)CCN(CCCC(=O)c2ccc(F)cc2)CC1`, the growth was 31.6% in the assay with NCI-H23 lung; 43.7% with NCI-H226 lung; 52.5% in the assay with NCI-H322M lung; 38.3% in the assay on HOP-62 NSCLC; 11.9% with NCI-H460 lung; 92.5% with HOP-92 NSCLC. The growth with NCI-H522 lung is -30.2% (active); in the assay on A549/ATCC NSCLC it was 79.3%; in the assay on 786-0 renal, 49.8%; in the assay with COLO 205 colon it was 13.9%; in the assay with DU-145 prostate it was 5.34% (active); in the assay on K-562 leukemia, 10.8%. For the same compound, the growth was 57.1% with MALME-3M melanoma; 29.7% with MDA-MB-231 breast; 38.4% in the assay with SF-268 CNS; 4.82% (active) with SF-295 CNS; -3.17% (active) in the assay on SF-539 CNS; 47.1% in the assay on UACC-257 melanoma. Moreover, the growth with M14 melanoma was 44.8%.

Turning to `c1ccc(N2N=C(c3cccc(Nc4ccncc4)c3)CC2c2ccc3c(c2)OCO3)cc1` (configuration not stated), the growth in the assay with NCI-H23 lung was 61.1%; in the assay with NCI-H226 lung, 77.7%; in the assay on NCI-H322M lung it was 42.7%; in the assay with HOP-62 NSCLC, 23.5%; with NCI-H460 lung, -48.5% (active); with HOP-92 NSCLC it was 25.6%. The growth was 17.9% with NCI-H522 lung; 21.1% in the assay with A549/ATCC NSCLC; 81% in the assay on 786-0 renal; -53% (active) with COLO 205 colon; 16.4% in the assay on DU-145 prostate; 4.94% (active) in the assay on K-562 leukemia. Further, the growth with MALME-3M melanoma was -22.6% (active); in the assay with MDA-MB-231 breast, 37.7%; in the assay on SF-268 CNS, 29.9%; with SF-295 CNS, -17.1% (active); in the assay with SF-539 CNS, 9.86% (active); with UACC-257 melanoma it was 27.2%. In addition, in the assay with M14 melanoma, the growth was 93.1%.

For the compound `COc1ccc(-c2nc(N=Nc3c(O)[nH]c4ccccc34)nc(N3CCOCC3)c2C#N)cc1`, the growth is 81.9% in the assay with NCI-H23 lung; 38.4% with NCI-H226 lung; 77.1% in the assay with NCI-H322M lung; 68% with HOP-62 NSCLC; 46.5% in the assay with NCI-H460 lung; 19.6% in the assay with HOP-92 NSCLC. Also, the growth in the assay on NCI-H522 lung is 72.1%; in the assay with A549/ATCC NSCLC, 51.7%; in the assay with 786-0 renal, 79.7%; in the assay with COLO 205 colon, 67.8%; in the assay with DU-145 prostate, 63.7%; with K-562 leukemia, 75%. Also, the growth was 51% with MALME-3M melanoma; 42.6% with MDA-MB-231 breast; 62.4% in the assay on SF-268 CNS; 86.4% in the assay on SF-295 CNS; -47.2% (active) with SF-539 CNS; 73.6% with UACC-257 melanoma. Also, the growth in the assay on M14 melanoma was 60.9%.

As for `COc1nc(N)nc(-n2c(-c3ccc(C)cc3)nc3ccccc32)c1NCc1ccc(C)cc1`, the growth with NCI-H23 lung is 95.6%; with NCI-H226 lung, 89%; with NCI-H322M lung, 90.2%; in the assay on HOP-62 NSCLC, 86.5%; with NCI-H460 lung, 105%; in the assay on HOP-92 NSCLC, 78.2%. Further, the growth in the assay with NCI-H522 lung is 79.9%; with A549/ATCC NSCLC, 78.4%; with 786-0 renal, 90.3%; with COLO 205 colon, 108%; with DU-145 prostate, 103%; in the assay with K-562 leukemia, 87.2%. The growth in the assay with MALME-3M melanoma was 105%; in the assay on MDA-MB-231 breast it was 80.4%; in the assay on SF-268 CNS, 94.9%; in the assay with SF-295 CNS, 92.8%; in the assay with SF-539 CNS it was 98.3%; in the assay on UACC-257 melanoma it was 100%. Moreover, the growth with M14 melanoma was 95.6%.

For `O=C(Nc1ccc2ncnc(Nc3ccc(Oc4cccc(F)c4)c(Cl)c3)c2c1)c1ccc(CNCCO)cc1`, the growth in the assay with NCI-H23 lung was 73.7%; in the assay on NCI-H226 lung, 91.6%; in the assay with NCI-H322M lung it was 39.9%; with HOP-62 NSCLC, 54.7%; in the assay with NCI-H460 lung it was -61.4% (active); in the assay with HOP-92 NSCLC, 62.5%. The growth in the assay with NCI-H522 lung was 26.9%; in the assay on A549/ATCC NSCLC, 48.6%; in the assay with 786-0 renal it was -4.01% (active); in the assay with COLO 205 colon, -54.5% (active); with DU-145 prostate, 7.74% (active); with K-562 leukemia, -8.41% (active). Further, the growth was 2.04% (active) in the assay on MALME-3M melanoma; -67.2% (active) in the assay on MDA-MB-231 breast; 56% with SF-268 CNS; 19.6% in the assay on SF-295 CNS; 33.9% in the assay on SF-539 CNS; 99.1% with UACC-257 melanoma. Also, the growth with M14 melanoma was -45.9% (active).

Take `CSc1nnc2c(=O)n(C)c(=O)n(C)c2n1`: the growth in the assay with NCI-H23 lung was 108%; in the assay with NCI-H226 lung it was 93.2%; in the assay on NCI-H322M lung it was 88.9%; in the assay with HOP-62 NSCLC, 116%; in the assay with NCI-H460 lung, 114%; in the assay with HOP-92 NSCLC it was 68.1%. The growth in the assay on NCI-H522 lung is 103%; in the assay on A549/ATCC NSCLC it was 104%; with 786-0 renal, 116%; in the assay on COLO 205 colon, 97.8%; with DU-145 prostate, 100%; in the assay with K-562 leukemia it was 86.1%. Moreover, the growth was 114% with MALME-3M melanoma; 105% with MDA-MB-231 breast; 108% in the assay on SF-268 CNS; 130% in the assay with SF-295 CNS; 109% in the assay with SF-539 CNS; 123% in the assay with UACC-257 melanoma. In addition, the growth in the assay on M14 melanoma is 102%.

For the compound `CCN(CC)CCSCCCNc1c(C)cnc2cc(Cl)ccc12`, the growth was 89.8% in the assay on NCI-H23 lung; 100% in the assay on NCI-H226 lung; 90.8% with NCI-H322M lung; 85.2% in the assay with HOP-62 NSCLC; 96.8% in the assay on NCI-H460 lung; 81.6% with HOP-92 NSCLC. The growth with NCI-H522 lung is 102%; in the assay with A549/ATCC NSCLC, 95.9%; in the assay on 786-0 renal, 82.7%; in the assay with COLO 205 colon, 61.4%; in the assay on DU-145 prostate it was 88.2%; in the assay with K-562 leukemia it was 5.33% (active). Moreover, the growth in the assay with MALME-3M melanoma was 87%; in the assay on MDA-MB-231 breast, 61.9%; in the assay on SF-268 CNS it was 81%; with SF-295 CNS, 90.5%; in the assay with SF-539 CNS it was 71%; in the assay with UACC-257 melanoma it was 113%. Moreover, the growth in the assay with M14 melanoma is 89.5%.

Take `COC(=O)Nc1nc2ccc(C(=O)c3cccc(I)c3)cc2[nH]1`: the growth with NCI-H23 lung was 22.1%; with NCI-H226 lung, 51.4%; in the assay on NCI-H322M lung, 39.4%; in the assay on HOP-62 NSCLC, 37%; in the assay with NCI-H460 lung it was 4.52% (active); in the assay with HOP-92 NSCLC, 51.5%. For the same compound, the growth with NCI-H522 lung was -29.2% (active); with A549/ATCC NSCLC it was 15.3%; in the assay with 786-0 renal it was 27.2%; in the assay on COLO 205 colon it was -29.7% (active); in the assay with DU-145 prostate, 5.95% (active); in the assay on K-562 leukemia, 6.18% (active). The growth with MALME-3M melanoma was 31.3%; in the assay with MDA-MB-231 breast, -3.99% (active); in the assay on SF-268 CNS, 22.4%; with SF-295 CNS it was 12%; in the assay on SF-539 CNS, -25.8% (active); in the assay on UACC-257 melanoma, 61.4%. In the assay on M14 melanoma, the growth was 1.39% (active).

The record behind these values is PubChem BioAssay (NCI).
